Measured values from PubChem BioAssay AID1159580 (chemical genetic matrix, 2015).
The campaign covered roughly 5,500 compounds. About 2,000 (36%) were called active. Another 18% or so got no clear call; they are omitted. No stated cut-off is given here; in the data, active means normalized growth mostly below about 0.91 (no sharp cut-off); inconclusive means no clear call, values can overlap the other calls; inactive means mostly above about 0.92. This is one part of the list.

Experiment: chemical genetic growth profiling, strain panel (AID 1159580);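 further: tested at 20 µM; growth read once vehicle control cultures reached saturation at 30 °C; 1 = growth at the plate median or of vehicle wells; lower values mean less growth of the strain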
Conditions: growth OD

Measured: normalized growth

O=C(c1ccccc1)c1ccc2n1CCC2C(=O)O (stereo not drawn)
inactive: S. cerevisiae deletion strains, locus YKL009W, strain mrt4, hits give low values 0.962 | S. cerevisiae deletion strains, locus YKL068W, hits give low values 0.979 | S. cerevisiae deletion strains, locus YKL085W, strain MDH1 (second series), hits give low values 0.99 | S. cerevisiae deletion strains, locus YKL085W, strain MDH1, hits give low values 0.99 | S. cerevisiae deletion strains, locus YKL160W, strain elf1, hits give low values 1.03 | S. cerevisiae deletion strains, locus YKL190W, strain CNB1, hits give low values 0.999 | S. cerevisiae deletion strains, locus YKR001C, strain vps1, hits give low values 0.98 | S. cerevisiae deletion strains, locus YKR026C, strain gcn3, hits give low values 1 | S. cerevisiae deletion strains, locus YKR091W, strain srl3, hits give low values 0.961 | S. cerevisiae deletion strains, locus YLL001W, strain dnm1, hits give low values 1.01 | S. cerevisiae deletion strains, locus YLL026W, hits give low values 0.999 | S. cerevisiae deletion strains, locus YLL041C, strain sdh2, hits give low values 0.995 | S. cerevisiae deletion strains, locus YLR027C, strain aat2, hits give low values 0.99 | S. cerevisiae deletion strains, locus YLR039C, strain RIC1, hits give low values 1 | S. cerevisiae deletion strains, locus YLR058C, strain SHM2, hits give low values 1 | S. cerevisiae deletion strains, locus YLR102C, strain apc9, hits give low values 0.974 | S. cerevisiae deletion strains, locus YLR113W, strain HOG1, hits give low values 1.01 | S. cerevisiae deletion strains, locus YLR221C, strain rsa3, hits give low values 1.01 | S. cerevisiae deletion strains, locus YLR258W, strain gsy2, hits give low values 0.985 | S. cerevisiae deletion strains, locus YLR262C, strain YPT6 (second series), hits give low values 0.996 | S. cerevisiae deletion strains, locus YLR262C, strain YPT6, hits give low values 0.965 | S. cerevisiae deletion strains, locus YLR268W, strain sec22, hits give low values 0.97 | S. cerevisiae deletion strains, locus YLR320W, strain mms22, hits give low values 0.966 | S. cerevisiae deletion strains, locus YLR330W, strain CHS5, hits give low values 0.989 | S. cerevisiae deletion strains, locus YLR342W, strain FKS1 (second series), hits give low values 0.998 | S. cerevisiae deletion strains, locus YLR342W, strain FKS1, hits give low values 1 | S. cerevisiae deletion strains, locus YLR357W, strain rsc2, hits give low values 1.02 | S. cerevisiae deletion strains, locus YLR370C, strain arc18, hits give low values 1.01 | S. cerevisiae deletion strains, locus YLR371W, strain rom2, hits give low values 0.962 | S. cerevisiae deletion strains, locus YLR384C, strain iki3, hits give low values 0.998 | S. cerevisiae deletion strains, locus YLR418C, strain cdc73, hits give low values 0.987 | S. cerevisiae deletion strains, locus YML016C, strain PPZ1, hits give low values 0.998 | S. cerevisiae deletion strains, locus YML032C, strain rad52, hits give low values 0.991 | S. cerevisiae deletion strains, locus YML120C, strain ndi1, hits give low values 1.01 | S. cerevisiae deletion strains, locus YML124C, strain tub3, hits give low values 0.982 | S. cerevisiae deletion strains, locus YMR058W, strain fet3, hits give low values 0.978 | S. cerevisiae deletion strains, locus YMR078C, strain ctf18, hits give low values 0.968 | S. cerevisiae deletion strains, locus YMR125W, strain sto1, hits give low values 1.01 | S. cerevisiae deletion strains, locus YMR129W, hits give low values 0.995 | S. cerevisiae deletion strains, locus YMR205C, strain PFK2, hits give low values 1.01 | S. cerevisiae deletion strains, locus YMR223W, strain ubp8, hits give low values 0.972 | S. cerevisiae deletion strains, locus YMR231W, strain pep5, hits give low values 1 | S. cerevisiae deletion strains, locus YMR307W, strain GAS1, hits give low values 0.985 | S. cerevisiae deletion strains, locus YNL067W, strain RPL9B, hits give low values 1.02 | S. cerevisiae deletion strains, locus YNL071W, strain lat1, hits give low values 0.977 | S. cerevisiae deletion strains, locus YNL128W, strain TEP1, hits give low values 0.996 | S. cerevisiae deletion strains, locus YNL153C, strain GIM3, hits give low values 0.998 | S. cerevisiae deletion strains, locus YNL175C, strain NOP13, hits give low values 1 | S. cerevisiae deletion strains, locus YNL183C, strain NPR1, hits give low values 0.973 | S. cerevisiae deletion strains, locus YNL197C, strain WHI3, hits give low values 1.01 | S. cerevisiae deletion strains, locus YNL209W, strain ssb2, hits give low values 0.985 | S. cerevisiae deletion strains, locus YNL224C, strain SQS1, hits give low values 1.01 | S. cerevisiae deletion strains, locus YNL233W, strain BNI4, hits give low values 1.03 | S. cerevisiae deletion strains, locus YNL248C, strain rpa49, hits give low values 0.968 | S. cerevisiae deletion strains, locus YNL250W, strain rad50, hits give low values 0.986 | S. cerevisiae deletion strains, locus YNL271C, strain bni1, hits give low values 0.96 | S. cerevisiae deletion strains, locus YNL298W, strain CLA4, hits give low values 0.969 | S. cerevisiae deletion strains, locus YNL307C, strain MCK1, hits give low values 0.976 | S. cerevisiae deletion strains, locus YNL322C, strain KRE1 (second series), hits give low values 0.982 | S. cerevisiae deletion strains, locus YNL322C, strain KRE1, hits give low values 1.01 | S. cerevisiae deletion strains, locus YNR049C, strain mso1, hits give low values 0.983 | S. cerevisiae deletion strains, locus YNR052C, strain pop2, hits give low values 0.97 | S. cerevisiae deletion strains, locus YOL006C, strain TOP1, hits give low values 1.05 | S. cerevisiae deletion strains, locus YOL012C, strain htz1 0.945 | S. cerevisiae deletion strains, locus YOL147C, strain pex11, hits give low values 0.982 | S. cerevisiae deletion strains, locus YOR001W, strain rrp6, hits give low values 1.01 | S. cerevisiae deletion strains, locus YOR061W, strain CKA2, hits give low values 0.997 | S. cerevisiae deletion strains, locus YOR069W, strain VPS5, hits give low values 0.994 | S. cerevisiae deletion strains, locus YOR070C, strain gyp1, hits give low values 1 | S. cerevisiae deletion strains, locus YOR080W, strain dia2, hits give low values 1.01 | S. cerevisiae deletion strains, locus YOR083W, strain WHI5 (second series), hits give low values 1.03 | S. cerevisiae deletion strains, locus YOR083W, strain WHI5, hits give low values 1.04 | S. cerevisiae deletion strains, locus YOR106W, strain vam3, hits give low values 1.03 | S. cerevisiae deletion strains, locus YOR136W, strain idh2, hits give low values 0.971 | S. cerevisiae deletion strains, locus YOR144C, strain elg1, hits give low values 0.982 | S. cerevisiae deletion strains, locus YOR184W, strain ser1, hits give low values 0.964 | S. cerevisiae deletion strains, locus YOR231W, strain MKK1, hits give low values 1.02 | S. cerevisiae deletion strains, locus YOR265W, strain rbl2, hits give low values 1 | S. cerevisiae deletion strains, locus YOR270C, strain vph1, hits give low values 0.972 | S. cerevisiae deletion strains, locus YOR290C, strain snf2, hits give low values 0.962 | S. cerevisiae deletion strains, locus YOR316C, strain cot1, hits give low values 0.956 | S. cerevisiae deletion strains, locus YPL051W, strain arl3, hits give low values 1.04 | S. cerevisiae deletion strains, locus YPL055C, strain LGE1, hits give low values 1.02 | S. cerevisiae deletion strains, locus YPL078C, strain atp4, hits give low values 1.01 | S. cerevisiae deletion strains, locus YPL106C, strain sse1, hits give low values 0.978 | S. cerevisiae deletion strains, locus YPL240C, strain hsp82, hits give low values 1 | S. cerevisiae deletion strains, locus YPL256C, strain CLN2, hits give low values 1.01 | S. cerevisiae deletion strains, locus YPR119W, strain clb2, hits give low values 0.961 | S. cerevisiae deletion strains, locus YPR141C, strain kar3, hits give low values 0.977 | S. cerevisiae deletion strains, locus YPR163C, strain tif3, hits give low values 0.978 | S. cerevisiae deletion strains, locus YPR167C, strain met16, hits give low values 0.976 | S. cerevisiae deletion strains, strain wtn01, hits give low values 0.985 | S. cerevisiae strains, strain wild type, hits give low values 1
